Experiment [1] deals with Serine/threonine-protein kinase MRCK alpha (Homo sapiens) (UniProt Q5VT25). Conditions: at 0.1 µM.
The target is the same in experiment [2]. Conditions: at 1 µM.
Experiment [3] has as its target Serine/threonine-protein kinase MRCK beta (Homo sapiens) (UniProt Q9Y5S2). The following applies: at 0.1 µM.
For experiment [4] the target is unchanged. The following applies: at 1 µM.
In experiment [5] the target is Ribosomal protein S6 kinase alpha-5 (Homo sapiens) (UniProt O75582). The following applies: at 0.1 µM.
Experiment [6] has the same target. The following applies: at 1 µM.
Experiment [7] has as its target Ribosomal protein S6 kinase alpha-4 (Homo sapiens) (UniProt O75676). The following applies: at 0.1 µM.
Experiment [8] has the same target. Conditions: at 1 µM.
Experiment [9] deals with Ribosomal protein S6 kinase beta-1 (Homo sapiens) (UniProt P23443). Conditions: at 0.1 µM.
Experiment [10] has the same target. Conditions: at 1 µM.
Experiment [11] deals with T1, 3-phosphoinositide-dependent protein kinase 1 (Homo sapiens) (UniProt O15530).
T1 sequence (whole entry): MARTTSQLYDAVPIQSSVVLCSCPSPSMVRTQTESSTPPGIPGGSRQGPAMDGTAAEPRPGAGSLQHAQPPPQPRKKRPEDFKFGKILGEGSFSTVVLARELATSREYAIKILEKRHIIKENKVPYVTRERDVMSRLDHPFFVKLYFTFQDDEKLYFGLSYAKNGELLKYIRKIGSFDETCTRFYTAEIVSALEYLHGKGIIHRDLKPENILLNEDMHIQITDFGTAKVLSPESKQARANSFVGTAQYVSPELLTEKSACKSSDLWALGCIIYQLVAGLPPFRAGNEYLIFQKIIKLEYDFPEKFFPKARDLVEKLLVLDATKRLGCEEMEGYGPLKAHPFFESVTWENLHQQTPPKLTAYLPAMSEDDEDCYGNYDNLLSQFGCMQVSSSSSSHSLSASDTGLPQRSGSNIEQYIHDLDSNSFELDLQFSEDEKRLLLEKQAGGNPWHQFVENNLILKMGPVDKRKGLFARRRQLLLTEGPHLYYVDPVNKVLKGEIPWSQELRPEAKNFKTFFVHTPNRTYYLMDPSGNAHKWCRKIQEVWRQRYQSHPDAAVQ
The following applies: at 0.1 µM.

The target in experiment [12] is cAMP-dependent protein kinase catalytic subunit alpha (Homo sapiens) (UniProt P17612). Conditions: at 0.1 µM.
The target is the same in experiment [13]. Conditions: at 1 µM.
Experiment [14] deals with Protein kinase C alpha type (Homo sapiens) (UniProt P17252). Conditions: at 0.1 µM.
The target is the same in experiment [15]. The following applies: at 1 µM.
Experiment [16] deals with Protein kinase C beta type (Homo sapiens) (UniProt P05771). The following applies: at 0.1 µM.
For experiment [17] the target is unchanged. Conditions: at 1 µM.
The target of experiment [18] is Protein kinase C eta type (Homo sapiens) (UniProt P24723). The following applies: at 0.1 µM.
Experiment [19] has the same target. The following applies: at 1 µM.
The target of experiment [20] is Protein kinase C gamma type (Homo sapiens) (UniProt P05129). The following applies: at 0.1 µM.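 Also: values are mean percent inhibition of PKC gamma.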

These results are taken from ChEMBL document CHEMBL1961873, “Compounds: GSK PKIS; Assays: Nanosyn kinase panel” (2012).

Chain of Protein kinase C beta type (Homo sapiens) (P05771 2-671 limits assumed): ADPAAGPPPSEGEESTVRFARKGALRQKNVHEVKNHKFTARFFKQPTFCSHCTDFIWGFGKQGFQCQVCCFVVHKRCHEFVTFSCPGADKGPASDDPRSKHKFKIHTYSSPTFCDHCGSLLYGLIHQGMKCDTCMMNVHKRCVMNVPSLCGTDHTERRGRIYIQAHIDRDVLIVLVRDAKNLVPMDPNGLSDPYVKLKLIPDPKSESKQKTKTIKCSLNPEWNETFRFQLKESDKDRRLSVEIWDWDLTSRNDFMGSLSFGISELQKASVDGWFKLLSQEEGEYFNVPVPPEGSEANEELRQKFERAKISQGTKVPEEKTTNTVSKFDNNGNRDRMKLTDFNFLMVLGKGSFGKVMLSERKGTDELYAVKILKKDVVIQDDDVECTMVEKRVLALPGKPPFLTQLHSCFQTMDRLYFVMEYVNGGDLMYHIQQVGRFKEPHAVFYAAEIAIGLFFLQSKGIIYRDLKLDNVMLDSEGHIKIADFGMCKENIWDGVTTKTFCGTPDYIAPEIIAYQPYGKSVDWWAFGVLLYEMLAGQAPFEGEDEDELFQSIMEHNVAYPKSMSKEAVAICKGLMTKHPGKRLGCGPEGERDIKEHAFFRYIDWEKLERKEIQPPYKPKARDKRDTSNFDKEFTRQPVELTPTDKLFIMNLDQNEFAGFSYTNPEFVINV
Chain of Ribosomal protein S6 kinase alpha-4 (Homo sapiens) (O75676 whole entry, looked up): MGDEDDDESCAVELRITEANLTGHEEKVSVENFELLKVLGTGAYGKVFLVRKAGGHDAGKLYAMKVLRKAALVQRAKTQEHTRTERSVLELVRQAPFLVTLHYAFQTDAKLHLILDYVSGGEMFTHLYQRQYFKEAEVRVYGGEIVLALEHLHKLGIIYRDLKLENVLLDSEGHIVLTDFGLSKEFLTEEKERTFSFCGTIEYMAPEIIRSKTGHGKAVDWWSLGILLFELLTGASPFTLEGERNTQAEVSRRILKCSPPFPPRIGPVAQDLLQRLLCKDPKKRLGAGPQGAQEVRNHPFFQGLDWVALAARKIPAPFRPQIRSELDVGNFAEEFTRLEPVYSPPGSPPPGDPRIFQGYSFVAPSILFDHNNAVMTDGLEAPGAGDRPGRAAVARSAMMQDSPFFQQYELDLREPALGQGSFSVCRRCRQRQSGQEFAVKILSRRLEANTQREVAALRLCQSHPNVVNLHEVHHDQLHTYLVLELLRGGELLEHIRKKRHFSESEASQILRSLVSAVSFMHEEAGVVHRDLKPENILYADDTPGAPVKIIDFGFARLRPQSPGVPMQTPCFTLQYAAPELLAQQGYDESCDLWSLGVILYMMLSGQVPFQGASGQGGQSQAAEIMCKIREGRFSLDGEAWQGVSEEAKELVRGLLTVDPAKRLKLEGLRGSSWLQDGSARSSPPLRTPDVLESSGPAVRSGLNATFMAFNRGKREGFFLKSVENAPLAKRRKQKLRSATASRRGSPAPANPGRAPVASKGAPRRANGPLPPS
Chain of Ribosomal protein S6 kinase alpha-5 (Homo sapiens) (O75582 whole entry, looked up): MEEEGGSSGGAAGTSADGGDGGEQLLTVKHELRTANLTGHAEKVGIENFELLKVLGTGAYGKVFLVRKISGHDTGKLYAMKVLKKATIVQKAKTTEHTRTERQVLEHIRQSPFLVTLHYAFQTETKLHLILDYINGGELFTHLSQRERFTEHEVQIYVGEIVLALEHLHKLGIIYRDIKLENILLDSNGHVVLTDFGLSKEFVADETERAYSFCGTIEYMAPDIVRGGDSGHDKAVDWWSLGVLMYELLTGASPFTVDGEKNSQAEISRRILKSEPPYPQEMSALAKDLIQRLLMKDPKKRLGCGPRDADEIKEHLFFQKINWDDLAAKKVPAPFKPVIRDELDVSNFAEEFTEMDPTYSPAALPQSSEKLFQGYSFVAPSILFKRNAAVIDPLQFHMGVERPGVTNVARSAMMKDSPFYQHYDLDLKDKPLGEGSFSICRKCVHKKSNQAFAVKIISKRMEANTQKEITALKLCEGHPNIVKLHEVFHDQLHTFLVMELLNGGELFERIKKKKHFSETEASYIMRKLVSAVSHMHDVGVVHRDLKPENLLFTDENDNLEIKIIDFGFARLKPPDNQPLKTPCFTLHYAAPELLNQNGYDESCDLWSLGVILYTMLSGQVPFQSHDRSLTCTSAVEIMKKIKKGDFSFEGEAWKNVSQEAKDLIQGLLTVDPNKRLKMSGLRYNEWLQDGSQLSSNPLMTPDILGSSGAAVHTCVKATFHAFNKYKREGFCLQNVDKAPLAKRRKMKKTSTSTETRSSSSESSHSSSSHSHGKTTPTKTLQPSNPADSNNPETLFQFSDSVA
Chain of Serine/threonine-protein kinase MRCK alpha (Homo sapiens) (Q5VT25 whole entry): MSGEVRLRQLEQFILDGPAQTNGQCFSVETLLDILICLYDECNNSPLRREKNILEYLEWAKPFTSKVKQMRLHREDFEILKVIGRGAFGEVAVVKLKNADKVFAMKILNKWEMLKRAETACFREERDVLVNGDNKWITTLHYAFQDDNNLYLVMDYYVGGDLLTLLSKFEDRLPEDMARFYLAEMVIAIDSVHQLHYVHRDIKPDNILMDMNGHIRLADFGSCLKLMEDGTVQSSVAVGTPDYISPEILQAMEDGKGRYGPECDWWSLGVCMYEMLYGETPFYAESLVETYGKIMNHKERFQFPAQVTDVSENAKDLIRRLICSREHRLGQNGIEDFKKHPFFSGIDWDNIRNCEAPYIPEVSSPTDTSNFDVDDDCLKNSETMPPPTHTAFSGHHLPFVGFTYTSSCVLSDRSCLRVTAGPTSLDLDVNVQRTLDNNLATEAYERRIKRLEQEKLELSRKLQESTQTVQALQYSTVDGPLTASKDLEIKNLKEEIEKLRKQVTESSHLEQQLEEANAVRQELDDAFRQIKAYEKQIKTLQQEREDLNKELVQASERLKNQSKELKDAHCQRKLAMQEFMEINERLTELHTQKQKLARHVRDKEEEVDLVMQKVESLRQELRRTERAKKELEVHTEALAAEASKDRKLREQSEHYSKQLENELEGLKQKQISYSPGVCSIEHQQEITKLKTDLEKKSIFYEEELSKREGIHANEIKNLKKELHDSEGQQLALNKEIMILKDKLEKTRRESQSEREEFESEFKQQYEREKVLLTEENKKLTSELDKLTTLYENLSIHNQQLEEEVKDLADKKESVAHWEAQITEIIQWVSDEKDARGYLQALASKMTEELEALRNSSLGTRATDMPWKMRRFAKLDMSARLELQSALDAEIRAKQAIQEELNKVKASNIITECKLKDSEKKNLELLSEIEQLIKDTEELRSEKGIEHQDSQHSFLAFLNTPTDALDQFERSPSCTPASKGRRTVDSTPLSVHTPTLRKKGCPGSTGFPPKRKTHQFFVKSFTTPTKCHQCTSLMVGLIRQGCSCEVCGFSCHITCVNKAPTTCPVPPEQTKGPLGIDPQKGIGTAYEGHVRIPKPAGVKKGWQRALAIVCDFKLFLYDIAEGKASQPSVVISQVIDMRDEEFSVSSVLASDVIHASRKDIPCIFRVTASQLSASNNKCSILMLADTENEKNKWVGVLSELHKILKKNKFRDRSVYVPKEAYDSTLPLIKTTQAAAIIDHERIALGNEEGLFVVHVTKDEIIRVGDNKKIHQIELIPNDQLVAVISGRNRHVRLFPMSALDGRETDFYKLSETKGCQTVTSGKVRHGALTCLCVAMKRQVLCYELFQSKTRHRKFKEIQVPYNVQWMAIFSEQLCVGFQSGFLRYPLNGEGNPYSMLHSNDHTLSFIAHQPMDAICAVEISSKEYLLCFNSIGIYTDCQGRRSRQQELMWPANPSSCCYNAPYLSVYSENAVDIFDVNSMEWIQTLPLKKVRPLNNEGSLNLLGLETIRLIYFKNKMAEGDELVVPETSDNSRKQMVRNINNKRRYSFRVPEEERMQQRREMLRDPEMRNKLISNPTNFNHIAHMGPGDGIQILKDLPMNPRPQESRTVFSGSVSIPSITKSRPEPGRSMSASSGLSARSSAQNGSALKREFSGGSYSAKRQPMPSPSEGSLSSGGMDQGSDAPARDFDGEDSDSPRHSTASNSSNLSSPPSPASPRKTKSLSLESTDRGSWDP

Consider `Cc1cccc2c1NC(=O)/C2=N\Nc1ccc(S(N)(=O)=O)cc1`, for which the inhibition in [1] was -1.02%; in experiment [2], -1.52%; in [3], 1.33%; in [4] it was 2.51%; in [5], 2.97%; in [6], 4.06%. For the same compound, the inhibition in [7] was found to be 1.89%; in [8] it was 3.82%; in experiment [9], 1.66%; in [10], 2.26%; in experiment [11], 2.44%; in experiment [12], 1.54%. For the same compound, the inhibition in [13] was 2.59%; in experiment [14] it was 0.55%; in experiment [15], 5.16%; in [16] it was 0.49%; in experiment [17], -1.37%; in experiment [18], 4.66%. Besides, the inhibition in [19] was 3.34%; in experiment [20], -3%.

In the case of `COc1cc2c(cc1Nc1nc(Nc3ccsc3C(N)=O)c3cc[nH]c3n1)N(C(=O)CN(C)C)CCC2(C)C`, the inhibition in experiment [1] worked out at 2.48%; in [2], 6.74%; in experiment [3] it was 4.54%; in experiment [4] it was 14.9%; in experiment [5], 4.6%; in experiment [6], 8.3%. Also, the inhibition in [7] came to 5.18%; in experiment [8], 13.8%; in experiment [9], 2.7%; in experiment [10], 4.93%; in experiment [11], 2.56%; in experiment [12], 2.98%. Also, the inhibition in experiment [13] amounted to 8.67%; in experiment [14] it was 4.21%; in experiment [15], 34.3%; in experiment [16] it was 2.16%; in experiment [17] it was 3.73%; in [18], 6.04%. Also, the inhibition in experiment [19] is 9.1%; in experiment [20] it was 8.05%.

Take `Fc1ccc(-c2cc(-c3c[nH]nc3-c3ccccn3)ccn2)cc1`: the inhibition in experiment [1] was -0.62%; in experiment [2] it was 2.14%; in [3], -1.2%; in experiment [4], -2.11%; in experiment [5], 2.42%; in experiment [6], 1.68%. The inhibition in experiment [7] was found to be 2.17%; in [8], 3.21%; in experiment [9] it was 0.99%; in experiment [10], 2.4%; in [11], 0.78%; in [12], 1.9%. Also, the inhibition was 2.54% in experiment [13]; 0.45% in experiment [14]; 0.88% in [15]; 1.93% in [16]; 3.1% in [17]; 4.28% in experiment [18]. The figures for the inhibition in [19] and in experiment [20] were 6.6% and -0.18%, respectively.

Consider `CNC(=O)c1cc(-c2ccc(F)cc2)cc(-c2ccc(S(=O)(=O)N3CCCC3)cc2)c1N`, for which the inhibition in experiment [1] is 1.92%; in [2], 0.6%; in experiment [3], -1.06%; in [4], -0.2%; in [5] it was 9.11%; in experiment [6] it was 8.3%. Also, the inhibition worked out at 1.23% in [7]; 1.99% in experiment [8]; 0.63% in [9]; 1.47% in [10]; 1.46% in [11]; 0.9% in [12]. Further, the inhibition was 0.32% in experiment [13]; 0.46% in experiment [14]; 1.02% in experiment [15]; -0.39% in [16]; 0.24% in [17]; 3.68% in experiment [18]. The inhibition in [19] stood at 1.41%; in [20], 2.34%.

Consider `[O-][S+]1CCN(Cc2ccc(-c3ccc4ncnc(Nc5ccc(OCc6cccc(F)c6)c(Cl)c5)c4c3)o2)CC1`, for which the inhibition was -1.31% in [1]; -1.3% in experiment [2]; -0.28% in experiment [3]; -0.43% in experiment [4]; 3.5% in [5]; 3.71% in experiment [6]. Besides, the inhibition in experiment [7] was 3.38%; in [8], 4.98%; in experiment [9] it was 2.86%; in experiment [10], 3.84%; in experiment [11], 4.4%; in [12] it was 2.27%. The inhibition in [13] was 3.13%; in experiment [14] it was 1.17%; in experiment [15], 1.29%; in experiment [16], -0.91%; in experiment [17] it was 1.67%; in [18] it was 2.12%. Further, the results for the inhibition in experiment [19] and in experiment [20] were 4.25% and 3.03%, respectively.

On to `Nc1nc(-c2ccc(F)cc2)c(-c2ccc3ncccc3n2)s1`, for which the inhibition in experiment [1] was -0.11%; in experiment [2] it was 3.87%; in [3], 0.89%; in [4], 0.94%; in experiment [5], 3.54%; in experiment [6] it was 3.83%. Besides, the inhibition in experiment [7] was found to be 3.18%; in experiment [8], 4.49%; in experiment [9] it was 2.53%; in experiment [10], 2.7%; in experiment [11] it was 3.99%; in experiment [12], 1.65%. In addition, the inhibition in experiment [13] was determined as 3.75%; in experiment [14], 1.13%; in experiment [15], 2.9%; in [16] it was 0.21%; in experiment [17], 3.92%; in experiment [18], 1.76%. Besides, the inhibition in experiment [19] was 6.71%; in [20], 2.26%.

`CC(C)(CO)CNC(=O)c1ccc2c(c1)/C(=N/Nc1ccc(S(N)(=O)=O)cc1)C(=O)N2`: the inhibition is -0.66% in [1]; -2.01% in experiment [2]; 0.21% in experiment [3]; 1.07% in experiment [4]; 0.88% in experiment [5]; 0.97% in experiment [6]. Also, the inhibition in experiment [7] is 1.15%; in experiment [8], 6.02%; in experiment [9], -0.13%; in experiment [10] it was 2.2%; in [11], 13.1%; in [12], 0.87%. Also, the inhibition in [13] was 1.58%; in experiment [14] it was -0.39%; in [15], 0.27%; in experiment [16], -0.69%; in experiment [17], 0.02%; in experiment [18], 2.86%. Moreover, the inhibition is -0.08% in [19] and 1.72% in [20].
